Compounds with a hit are over-represented: about 1.6% of the library has one in this group of screens.
KCNQ2 block: KCNQ2 (rat) channel inhibition. B-score at 10 µM. O88943. AID 2156. hit rate 1.1% among 310,000. CHO-K1 KCNQ2, FluxOR thallium flux, 20 min; active compounds read low;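 active = fluorescence ratio B-score at most minus 3 library SDs, with starting brightness B-score within 2 library SDs, cut at about -5.5 in these data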
KCNQ2 enhance: enhances the rat KCNQ2 potassium channel. O88943. CHO-K1 KCNQ2, FluxOR thallium flux fluorescence; active compounds read high. B-score at 10 µM. hit rate 0.54% among 310,000. AID 2239;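 active = fluorescence ratio B-score at least 3 SD of library B-scores, with initial fluorescence B-score within 3 of them, cut at about 5.3 in these data; same plate scores as AID 2156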;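 note: B-score of peak minus minimum over baseline fluorescence ratio after K+ and Tl+ stimulus; positive B-score means potentiation of KCNQ2 with more thallium influx and brighter signal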
Kir21 confirm: confirmation of mouse Kir2.1 potassium channel inhibitors. Tl flux remaining, % of negative control (active compounds read low), % at 10 µM. shares compounds with KCNQ2 enhance. Kir2.1-expressing cells, FluxOR thallium flux fluorescence; active compounds read low. hit rate 41% among 2,300;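 active = Primary-screen hit whose thallium flux fell at least 3 control SD below untreated wells in both duplicates, with normal baseline fluorescence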
HEK293 ctr: counter-screen for Kir2.1 inhibitors: effect in parental HEK293 cells; shares compounds with KCNQ2 enhance; FluxOR thallium flux fluorescence; 0% = unstimulated blank wells; FluxOR signal as % of negative control (100 = no effect), % at 10 µM; hit rate 19% among 2,300;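 active = dye signal at least 3 control SD above or below untreated wells in both duplicates, raw fluorescence within 3, either direction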;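 note: percent is based on the flux ratio of peak minus minimum fluorescence over baseline F0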
CHO-K1 Tl ctr: counter-screen for KCNQ2 potentiators: effect in parental CHO-K1 cells. shares compounds with KCNQ2 enhance. FluxOR thallium flux fluorescence; zero = vehicle mean+3SD, 100% = vehicle-minus-blank window. activity increase over 3SD of controls, % at 10 µM. hit rate 43% among 1,200;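 active = signal rise of at least 3 SD above the untreated control mean, in both duplicate wells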;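 note: counter screen of KCNQ2 potentiator hits so any rise reflects channel-independent effects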
KCNQ1 sel pot: tests whether KCNQ2 potentiators also act on human KCNQ1. shares compounds with KCNQ2 enhance. CHO KCNQ1 stable, FluxOR thallium flux fluorescence; beyond 3SD, as % of vehicle-control signal. activation over 3SD threshold, % at 10 µM. hit rate 28% among 1,200. AID 2283;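 active = fluorescence ratio rise of at least 3 SD of vehicle wells above their mean, in both replicate wells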
KCNQ2 pot conf: confirmation of rat KCNQ2 potassium channel potentiators; shares compounds with KCNQ2 enhance; CHO-KCNQ2 cells, FluxOR thallium flux fluorescence; potentiation, less the hit threshold, % at 10 µM; AID 2287; hit rate 68% among 1,200;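 active = fluorescence ratio rising 3 SD or more over the vehicle control mean in both replicates, plus primary screen hit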;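 note: peak minus minimum thallium fluorescence divided by baseline after K/Tl stimulus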
Kir2-1 sel: mouse Kir2.1 off-target activity of KCNQ2 potentiators; shares compounds with KCNQ2 enhance; hit rate 2% among 1,200; activity over 3SD threshold, % at 10 µM; HEK293 Kir2.1, FluxOR thallium flux fluorescence;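 active = fluorescence ratio rise of at least 3 SD above the vehicle-control mean, seen in both replicates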
KCNQ2 W236L pot: KCNQ2 potentiators acting on retigabine-insensitive rat KCNQ2 W236L mutant | shares compounds with KCNQ2 enhance | CHO KCNQ2-W236L, automated patch clamp current | current increase over 3SD of negative controls (%), active compounds read high, % at 25 µM | hit rate 10% among 940;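 active = current increase at least 3 SD of the untreated controls above them in both duplicate recordings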
Target sequence (O88943 whole entry W236L, looked up): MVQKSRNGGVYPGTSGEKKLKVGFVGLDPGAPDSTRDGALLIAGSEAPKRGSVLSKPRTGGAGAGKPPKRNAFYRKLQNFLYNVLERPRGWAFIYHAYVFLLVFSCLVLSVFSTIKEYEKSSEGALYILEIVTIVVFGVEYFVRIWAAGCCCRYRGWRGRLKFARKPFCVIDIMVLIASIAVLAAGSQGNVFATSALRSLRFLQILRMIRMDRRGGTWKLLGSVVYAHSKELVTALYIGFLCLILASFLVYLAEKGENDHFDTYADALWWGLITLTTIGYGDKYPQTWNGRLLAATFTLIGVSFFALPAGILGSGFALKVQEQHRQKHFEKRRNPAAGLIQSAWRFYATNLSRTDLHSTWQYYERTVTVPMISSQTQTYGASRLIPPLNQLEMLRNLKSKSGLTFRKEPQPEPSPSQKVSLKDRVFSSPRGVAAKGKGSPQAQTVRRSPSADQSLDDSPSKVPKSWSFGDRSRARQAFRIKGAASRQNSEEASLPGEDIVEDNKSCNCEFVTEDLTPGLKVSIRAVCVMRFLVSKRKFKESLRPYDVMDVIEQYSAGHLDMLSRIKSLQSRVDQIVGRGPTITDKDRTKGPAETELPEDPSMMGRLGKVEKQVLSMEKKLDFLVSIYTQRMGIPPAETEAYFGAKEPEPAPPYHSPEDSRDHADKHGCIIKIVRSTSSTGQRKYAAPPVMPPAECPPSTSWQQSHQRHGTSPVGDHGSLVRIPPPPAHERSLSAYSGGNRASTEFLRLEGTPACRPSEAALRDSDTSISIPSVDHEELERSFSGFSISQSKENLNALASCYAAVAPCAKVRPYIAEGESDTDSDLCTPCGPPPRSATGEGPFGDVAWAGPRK
Hits are given with their value; i = inactive; nt = not tested or not shown.

SMILES | KCNQ2 block | KCNQ2 enhance | Kir21 confirm | HEK293 ctr | others
CCOC(=O)/C=C1\SCC(=O)N1CCOc1cccc(Br)c1 | i | nt | nt | nt
Cc1cc(Nc2cc(Cl)cc(Cl)c2)nc(N)n1 | i | i | nt | nt
O=C(NCc1ccccc1OC(F)(F)F)C1CCC(=O)N(Cc2cccc(F)c2)C1 (stereo not given) | i | nt | nt | nt
CCCc1nnc(NC(=O)c2nc(S(=O)(=O)Cc3ccc(C)cc3)ncc2Cl)s1 | i | 10 | nt | nt | CHO-K1 Tl ctr=i;KCNQ1 sel pot=i;KCNQ2 pot conf=55;Kir2-1 sel=i;KCNQ2 W236L pot=25%
Cc1cc(C)nc(/N=C(\N)Nc2ccccc2-c2ccccc2)n1 | i | i | nt | nt
O=C(c1ccc(OC2CCN(CCCc3ccccc3)CC2)cc1)N1CCCC1 | i | i | 72% | i
NCC12CC3CC(C1)CC(c1ccc(Br)cc1)(C3)C2 | i | nt | 34% | i
COc1ccc(OCC(=O)NNC(=O)C(=O)Nc2cc(OC)ccc2OC)cc1 | i | 11 | i | 264% | CHO-K1 Tl ctr=42;KCNQ1 sel pot=i;KCNQ2 pot conf=8.0;Kir2-1 sel=i;KCNQ2 W236L pot=i
CCn1cc(CCC(=O)NCCc2ccccc2)c2ccccc21 | i | nt | nt | nt
Cc1cccnc1NC(=S)NC(=O)c1oc2ccccc2c1C | i | i | nt | nt
COc1cc(CNCCc2ccccc2)cc(Br)c1OCC(=O)Nc1ccccc1C | -7.1 | i | 55% | i
CC1=CC(C)(C)n2c(O)c(N=N)c3c(C)ccc1c32 | i | 5.3 | i | i | CHO-K1 Tl ctr=54;KCNQ1 sel pot=i;KCNQ2 pot conf=i;Kir2-1 sel=i
Cc1ccc(C(=O)C(OC(=O)CN2C(=O)c3ccccc3C2=O)c2ccccc2)cc1 (stereo not given) | i | i | nt | nt
Cc1ccc(Cc2c(C)[nH]c(=S)[nH]c2=O)cc1 | i | nt | nt | nt
COc1ccc([C@@H]2[C@@H]3C(=O)N(C(C)(C)C)C(=O)[C@@H]3[C@]3(C)C(=O)N(c4cccc(Cl)c4)C(=O)N23)cc1 | i | i | nt | nt
O=[N+]([O-])c1ccc(NCCNS(=O)(=O)c2ccccc2)c(C(F)(F)F)c1 | i | nt | i | i
COc1ccc(OC)c(NC(=O)C(=S)NC2CCCCC2)c1 | i | i | nt | nt
Cc1cc(C)c(OCC(=O)OCC(=O)NCCC2=CCCCC2)c(C)c1 | i | nt | nt | nt
O=C(CCNS(=O)(=O)c1ccccc1F)N1CCN(C(c2ccccc2)c2ccccc2)CC1 | i | 16 | i | i | CHO-K1 Tl ctr=i;KCNQ1 sel pot=i;KCNQ2 pot conf=44;Kir2-1 sel=i;KCNQ2 W236L pot=i
O=C(NCC(c1ccco1)N1CCc2ccccc21)c1ccccc1 (stereo not given) | i | nt | nt | nt
Cn1c(N)c(S(=O)(=O)N2CCN(c3cccc(Cl)c3)CC2)c(=O)n(C)c1=O | i | nt | nt | nt
CC(C)C(C)NC(=O)COC(=O)c1cc(S(=O)(=O)N(C)C)ccc1N1CCCC1 (stereo not given) | i | nt | nt | nt
CCOC(=O)[C@@H]1[C@H]2COc3ccccc3[C@H]2N2C(=O)N(c3ccc(C(F)(F)F)cc3)C(=O)[C@]12C | i | nt | nt | nt
COc1ccc(OC)c(S(=O)(=O)N2CCCC(C(=O)N3CCOCC3)C2)c1 (stereo not given) | i | i | nt | nt
CC(Nc1ncnc2ccccc12)c1ccccc1 (stereo not given) | i | i | nt | nt
SMILES | KCNQ2 block | KCNQ2 enhance | Kir21 confirm | HEK293 ctr | others
COc1cccc(CC(=O)Nc2ccccc2N2CCCC2)c1 | i | 6.14 | 49.5% | i | CHO-K1 Tl ctr=i;KCNQ1 sel pot=18.3;KCNQ2 pot conf=17.4;Kir2-1 sel=i;KCNQ2 W236L pot=i
COc1ccc(Br)c(C(=O)NNC(=O)c2ccc(NS(=O)(=O)c3cccs3)cc2)c1 | i | nt | nt | nt
CC(=O)Nc1ccc(S(=O)(=O)NCc2ccc3[nH]c(C)cc3c2)cc1 | i | 5.4 | i | i | CHO-K1 Tl ctr=3.8;KCNQ1 sel pot=i;KCNQ2 pot conf=i;Kir2-1 sel=i
C1CCC(C(CC2CCCCN2)C2CCCCC2)CC1 (stereo not given) | i | nt | 28% | 72%
O=C(Nc1cccnc1)C(Cc1ccccc1)n1cccc1 (stereo not given) | i | i | nt | nt
CC(C)(C)c1cc(Cl)ccc1OCCOCCN1CCCC1 | i | nt | 39% | i
O=CC1=C(c2ccccc2)Oc2ccccc2O1 | i | nt | 52.0% | i
CCOc1cccc(NC(=O)C2CC(=O)N(C)C(=Nc3cccc(F)c3)S2)c1 (stereo not given) | i | 6.5 | i | i | CHO-K1 Tl ctr=i;KCNQ1 sel pot=i;KCNQ2 pot conf=i;Kir2-1 sel=i
Cc1ccc(CCNC(=O)CCS(=O)(=O)c2cc3c(cc2C)NC(=O)CO3)cc1 | i | nt | nt | nt
CC(Oc1ccc(Cl)cc1Cl)C(=O)NCCCCc1ccccc1 (stereo not given) | i | nt | nt | nt
COc1ccc(CC(=O)NNC(=O)CSc2ccc(C)cc2)cc1 | i | nt | nt | nt
Cc1ccc(NC(=O)CN2CCC(NC(=O)Cc3ccccc3)CC2)c(C)c1 | i | nt | nt | nt
COC(=O)c1cn(C(=O)c2cc(C)cc(C)c2)c2ccccc12 | i | i | nt | nt
O=C(CCS(=O)(=O)c1ccc(Br)s1)NC1CCCCCC1 | i | i | i | 70.0%
Cc1cccc(NC(=S)NC(=O)c2cc(-c3ccccc3)nc3ccccc23)c1 | i | i | nt | nt
O=C(COC(=O)C1(c2ccccc2F)CCCC1)NCc1cccs1 | i | nt | 73% | i
CCOc1ccccc1N1CCN(C(=O)c2cc(-c3cccnc3)nc3c(Cl)cccc23)CC1 | i | i | nt | nt
CCCCCCCCCCOC(=O)Cn1c(COc2ccccc2)[n+](C)c2ccccc21 | i | nt | i | i
Cc1cccc(NC(=O)C2CC(=O)N(Cc3ccccc3)C2)n1 (stereo not given) | i | i | nt | nt
CCOC(=O)c1c(NC(C)=O)sc2c(OCC(O)CNC(C)(C)C)c(Br)ccc12 (stereo not given) | i | nt | i | i
CCCS(=O)(=O)Nc1cc(C(F)(F)F)ccc1OCCOC | i | nt | nt | nt
COc1ccc(-c2oc3ccccc3c(=O)c2OC(C)=O)cc1 | i | 6.7 | i | 310.5% | CHO-K1 Tl ctr=88.8;KCNQ1 sel pot=i;KCNQ2 pot conf=19.3;Kir2-1 sel=i;KCNQ2 W236L pot=i
c1ccc(-c2csc3ncnc(N4CCOCC4)c23)cc1 | i | nt | nt | nt
COc1ccc(Cl)cc1C(=O)N(Cc1nc(-c2cccc(C)c2)no1)C(C)C | i | nt | nt | nt
CCc1cccc2c1Sc1ccccc1CC2N1CCNCC1 (stereo not given) | i | nt | nt | nt
SMILES | KCNQ2 block | KCNQ2 enhance | Kir21 confirm | HEK293 ctr | others
CC(C)(C)NC(=O)C(=O)NNC(=O)c1cccc(F)c1 | i | i | nt | nt
CCOC(=O)c1cccc(NC(=O)Nc2ccc3c(c2)C(=O)OC3)c1 | i | i | nt | nt
O=C(Cc1ccccc1)Nc1ccccc1N1CCCC1 | i | 13 | nt | nt | CHO-K1 Tl ctr=i;KCNQ1 sel pot=i;KCNQ2 pot conf=54;Kir2-1 sel=i;KCNQ2 W236L pot=i
CCCCOC(=O)Cn1c(=O)n(CC(=O)OCCCC)c2ccccc21 | i | nt | i | i
C=CCNC(=O)c1onc(CSc2cccc(C)c2)c1C(=O)O | i | i | nt | nt
Cc1nn(-c2ccccn2)c2c1C(=O)CC(C)(C)C2Br (stereo not given) | i | i | nt | nt
